Data on seven compounds can be found in PubChem BioAssay (NCI).

About 83,000 compounds went through this panel and 20% of them were active in at least one assay; those are over-represented in the sample as a whole.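 The endpoint reported here, percent growth, reads 100 for growth as untreated, 0 for no net growth and -100 for all cells dead.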 Calls of active or inactive are those of the source. Rule for the calls: active = growth percent below 10; inactive = the rest.

The test system of this test is HL-60(TB) leukemia. As to the kind of experiment: NCI-60 one-dose screen, 48 h (100 = growth as untreated, 0 = no growth, -100 = all killed). The conditions noted are these: 10 µM unless noted.
Turning to `COc1ccc(NC(=O)CSc2nnc(-c3ccc4nc(-c5ccc(Cl)cc5)[nH]c4c3)o2)cc1`, the growth is 63% (inactive). Regarding `COc1c(B(O)O)cc(F)cc1-c1nc2c(F)cc3[nH]ncc3c2c2c1CCCC2`, the growth is 1.83% (active).

As for `O=c1[nH]c2ccccc2cc1CSc1ccccc1Nc1nccc(-c2ccc3c(c2)OCO3)n1`, the growth is 98% (inactive).

Turning to `CC(C)c1ccc2c(N)c(C(=O)Nc3ccc(C(F)(F)F)cn3)sc2n1`, the growth is 46.8% (inactive).

With `Cc1ccc(-c2cc(-c3ccccc3)[nH]c(=O)c2C#N)cc1`, the growth was 86.9% (inactive).

Consider `Cn1cc(-c2nc(N)nnc2-c2c[nH]c3ccc(F)cc23)c2cccnc21`, for which the growth was 37.2% (inactive). The value for `COc1ccc2[nH]cc(-c3cc4nc(-c5cn(C)c6ncc(Br)cc56)cc(N)n4n3)c2c1` was -61.2% (active).
